Bioassay records as filed in PubChem BioAssay.
A selection: hits, their analogues and other compounds. The true share with any hit is near 2.4%.
D2 PAM-1: positive allosteric modulators of human D2 dopamine receptor | HEK293 T-REx D2, calcium flux, EC20 dopamine potentiation | 0.34% of 340,000 active | AID 485347 | P14416 | potentiation, % at 10 µM;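 active = potentiation over 3 SD above the plate norm, cut at about 30% in these data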; also: 0% is about no effect
Target sequence (P14416 whole entry, looked up): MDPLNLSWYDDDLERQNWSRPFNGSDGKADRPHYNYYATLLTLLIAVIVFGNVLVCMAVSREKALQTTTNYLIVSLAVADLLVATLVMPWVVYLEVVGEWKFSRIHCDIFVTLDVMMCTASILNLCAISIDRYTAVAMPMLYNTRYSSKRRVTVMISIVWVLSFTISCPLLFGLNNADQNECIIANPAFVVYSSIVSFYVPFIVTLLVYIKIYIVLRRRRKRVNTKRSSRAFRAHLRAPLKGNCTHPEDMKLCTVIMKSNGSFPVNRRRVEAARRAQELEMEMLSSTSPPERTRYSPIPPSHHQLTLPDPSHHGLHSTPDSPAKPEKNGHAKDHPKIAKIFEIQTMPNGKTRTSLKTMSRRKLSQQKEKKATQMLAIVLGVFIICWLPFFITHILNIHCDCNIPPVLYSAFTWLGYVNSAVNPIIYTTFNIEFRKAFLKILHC
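Primary screen. Calcium kinetics in induced HEK293 T-REx D2 cells: compound pre-addition 180 s, EC20 dopamine, 180 s more.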
D2 PAM-2: positive allosteric modulators of human D2 dopamine receptor | P14416 | DiscoveRx D2 beta-arrestin cells, luminescence, 90 min; 100% = 57 uM dopamine signal | potentiation, % (no concentration beside the values) | 0.23% of 360,000 active; in the data active = potentiation above about 50%
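PathHunter beta-arrestin assay in DiscoveRx D2 cells. Compounds were added with an EC20 of dopamine (50 nM final) for 90 min at 37 deg C. Luminescence was read 1 h after detection reagent, with 57 uM dopamine as the EC100 control.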
D2 antagonist: D2 dopamine receptor (human) antagonism. HEK293 TREx D2 cells, calcium flux, dopamine EC80. inhibition, % at 10 µM. 2% of 340,000 active; in the data active = inhibition above about 30%; inactive = below that, where a call was filed; also: 0% is about no effect
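Overnight-induced (tetracycline, 30 C) HEK293 T-REx cells carrying force-coupled D2 receive a no-wash calcium dye, then compound, then EC80 dopamine at 180 s; signals are read kinetically throughout.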
D2 ag-1: human D2 receptor agonism in beta-arrestin assay; activation, % (no concentration beside the values); P14416; DiscoveRx PathHunter D2 beta-arrestin, luminescence, 90 min; 100% = 57 uM dopamine signal; 0.084% of 360,000 active; in the data active = activation above about 40%
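Agonist mode: compounds alone added to overnight-plated D2 PathHunter cells for 90 min at 37 C, with 57 uM final dopamine (EC100) defining full response. Beta-arrestin recruitment detected by chemiluminescent reagent, read after 1 h at ambient temperature.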
D2 ag-2: activates the human D2 dopamine receptor; P14416; HEK293 T-REx D2 cells, calcium flux agonist mode; activation, % at 2 µM; 0.53% of 340,000 active;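 active = activation over 3 SD above normal in the single-dose calcium agonist read, cut at about 30% in these data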; also: 0% is about no effect
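Agonism is scored from calcium flux in a force-coupled, inducible HEK293 cell line expressing D2, read kinetically for 180 s after compound addition against dopamine controls.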
An asterisk follows results filed as active; ? = inconclusive; . = no result given.

SMILES | D2 PAM-1 | D2 PAM-2 | D2 antagonist | D2 ag-1 | D2 ag-2
Cc1ccc(Cn2c(=N)c(C(=O)NCc3ccco3)cc3c(=O)n4ccccc4nc32)cc1 | -25.0 | -43.3 | 82.9* | -3.1 | -0.6
CCOC(=O)c1cc(-c2ccc(OC)cc2)n(CCC(=O)NCCN2CCC(C)CC2)c1C | -21.0 | -11.1 | 66.4* | -2.0 | 0.9
COc1cccc(NC(=O)[C@H](Cc2ccccc2)NC(=O)[C@@H]2Cc3ccccc3CN2)c1 | 5.7 | -11.2 | 35.4* | -1.2 | -0.4
CCn1nc(CC(=O)Nc2ccc(-n3cnnn3)c(C)c2)c2ccccc2c1=O | 0.3 | -6.6 | 0.9 | -4.3 | -0.8
Cc1ccc(N(C)S(=O)(=O)c2ccc3[nH]cc(C(=O)O)c(=O)c3c2)cc1C | -7.9 | . | . | . | -0.1
CC(C)(C)c1cc(C(=O)NCc2cc(F)cc3c2OCOC3)n(Cc2ccccc2)n1 | -1.2 | 3.6 | 1.4 | 4.2 | 0.8
CCOc1cc(C(=O)O/N=C(\N)c2ccc([N+](=O)[O-])cc2)cc(OCC)c1OCC | 4.5 | 76.4* | -4.3 | ? | 0.4
CCCNCC(O)COc1ccccc1C(=O)CCc1ccccc1 (stereo not drawn) | . | . | 35.1* | . | .
COc1cc(OC)c(OC)cc1/C=C/C(=O)OCC(=O)Nc1c(C)n(C)n(-c2ccccc2)c1=O | . | -7.3 | . | -5.0 | .
Cc1ccc(/C(N)=N/OC(=O)c2cc(-c3ccccc3)nc3ccccc23)cc1 | 1.9 | -3.3 | -4.2 | -4.1 | 0.2
Cc1cc(NNC(=O)c2ccccc2)nc(NNC(=O)c2ccccc2)n1 | -22.8 | 2.3 | 34.0* | 8.6 | 0.2
CCCCOc1ccccc1Cn1c(=O)oc2ccc(C)cc21 | 6.7 | -4.2 | 31.4* | 0.9 | 0.6
CCOC(=O)c1cc(C)nc(SC)c1C#N | 9.5 | 1.5 | 30.7* | 4.4 | 0.6
Cc1csc2nc(-c3cccc(NC(=O)c4c(F)cccc4F)c3)cn12 | -7.9 | . | . | . | 0.5
Cn1c2ccccc2c2cnn(CC(=O)Nc3ccccc3F)c(=O)c21 | -2.5 | . | . | . | 0.4
COC(=O)c1[nH]c2ccc(Cl)cc2c1NC(=O)C1CC1 | -1.7 | -3.6 | -13.6 | 1.3 | -0.3
Cc1cc(NC(=O)CCC(=O)N(c2ccc(C)c(F)c2)C(C(=O)NC2CCCC2)c2ccco2)no1 (stereo not drawn) | -1.4 | -3.6 | . | 0.7 | .
O=C(NC1CC2CCC(C1)N2Cc1ccccc1)c1ccccc1Cl (stereo not drawn) | -21.4 | -3.0 | 74.5* | -0.9 | 1.5
O=C(CSc1ncccn1)N/N=C/c1cccc(OC2CSC2)c1 | 2.0 | 0.7 | 36.0* | -4.3 | -2.2
Cc1nc2c(-c3ccc(Cl)cc3)c(C)[nH]n2c(=O)c1Cc1ccccc1 | -40.0 | -16.0 | 14.8 | 2.2 | 0.4
CC(=O)Nc1ccc(S(=O)(=O)N2CCN(Cc3ccccc3[N+](=O)[O-])CC2)cc1 | 38.1* | -4.3 | -2.9 | 1.9 | 1.0
CCOc1ccc(OCC)c(NC(=O)Nc2ccc3c(c2)N(C)C(=O)CS3)c1 | -19.7 | -1.0 | 64.2* | 5.4 | -0.5
O=C(NCc1ccc(S(=O)(=O)NC2CCCCC2)s1)c1ccccc1 | -5.7 | -0.4 | 8.7 | 1.4 | 0.0
Cn1c(=O)c2[nH]c(-c3ccccc3)c(O)c2n(C)c1=O | 9.3 | 107.6* | 10.6 | ? | 5.2
COc1ccc(CCn2c(N)cc(=O)[nH]c2=S)cc1OC | 33.9* | -20.0 | -16.0 | -3.1 | 0.3
SMILES | D2 PAM-1 | D2 PAM-2 | D2 antagonist | D2 ag-1 | D2 ag-2
O=C(CCCN1CCOC(c2ccccc2)C1)c1ccc(F)cc1 (stereo not drawn) | -26.9 | -3.7 | 48.7* | -5.3 | -0.3
CN(CCOCCOc1ccc(Cl)cc1Br)Cc1ccccc1 | -15.1 | -16.0 | 39.9* | -0.4 | 0.5
Cc1ccc(NC(=O)CN2C(=O)NC(C)(c3ccc(Cl)cc3)C2=O)cc1 (stereo not drawn) | 0.9 | -6.5 | -7.2 | -3.4 | 3.2
CC12CCC(=O)C=C1CCC1C2CCC2(C)C(c3csc(N)n3)CCC12 (stereo not drawn) | . | -7.7 | . | 2.4 | .
COc1ccc(C(=O)NCCn2cc(SCC(=O)Nc3ccc4c(c3)OCCO4)c3ccccc32)cc1 | -2.3 | . | . | . | -0.5
COc1ccc(NC(=O)N(CCC(C)C)C(C)c2cccs2)c(OC)c1 (stereo not drawn) | -10.1 | . | . | . | -1.0
CCOc1ccc(NC(=O)c2cc(C)nc3c2c(C)nn3-c2cccc(F)c2)cc1 | -3.4 | . | . | . | 0.8
CC1CN(C)C(C)CC1OC(=O)C(c1ccccc1)c1ccccc1 (stereo not drawn) | . | -16.8 | . | -5.0 | .
CCOc1ccc(CCN2C(=S)N([C@@H](Cc3ccc(O)cc3)CN3CCC[C@@H]3CN3C(=S)NC[C@@H]3CC(C)C)C[C@@H]2CC(C)C)cc1 | . | -9.4 | . | -5.3 | .
Cc1ccc(-c2ccc(=O)n(CCC(=O)NCCc3ccccc3)n2)cc1 | -3.9 | . | . | . | .
CC(=O)Oc1ccc(N2C(=O)C3C4C=CC(CC4)C3C2=O)cc1[N+](=O)[O-] (stereo not drawn) | 15.5 | -7.1 | 62.2* | -4.4 | -1.3
CCn1nnnc1NCc1ccc(Cl)cc1 | 13.7 | -6.2 | 46.7* | -0.5 | 0.6
Cc1cccc(N(CC(=O)NC2CCCC2)C(=O)CS(=O)CC(=O)Nc2ccc3c(c2)OCO3)c1C (stereo not drawn) | -5.0 | -7.1 | -10.7 | -2.6 | 0.5
COc1ccc(CNC(=O)Nc2cccc(C(F)(F)F)c2)cc1OC | -8.5 | -28.1 | 45.8* | -0.8 | 2.9
Cc1ccc(C(NC(N)=O)c2ccccc2)cc1 (stereo not drawn) | 4.6 | -1.7 | 39.8* | 1.0 | 0.5
COc1ccc(S(=O)(=O)N(C(=O)c2ccncc2)c2ccc3oc(C)c(C(C)=O)c3c2)cc1 | . | . | . | . | -2.0
CSc1ccc(CCNc2ncnc3onc(-c4ccc(Cl)cc4)c23)cc1 | -6.9 | . | . | . | 0.8
CCN1CCc2c(sc(NC(=O)c3ccc(S(=O)(=O)N(C)c4ccccc4)cc3)c2C(=O)NC)C1 | 1.1 | -1.8 | 1.4 | -7.0 | 38.1*
CCCC(CCC)C(=O)NC1CCN(Cc2ccccc2)CC1 | -17.7 | -11.6 | 17.5 | 0.1 | -0.3
CCC(C)NCCCCOc1ccc(Cl)cc1C (stereo not drawn) | . | -26.3 | . | -3.8 | .
CC1(C)C=C(c2ccc(C=O)s2)CC(C)(C)N1 | 6.3 | -13.1 | 33.6* | -1.0 | 0.3
Brc1ccccc1-c1nnc(COc2ncnc3ccccc23)o1 | -12.5 | -4.5 | -7.3 | -1.7 | 1.2
COc1ccccc1N1CCN(C(=O)c2c(C)noc2C)CC1 | 10.4 | -1.0 | -12.0 | 4.0 | 0.3
CCOC(=O)c1ccc(NC(=O)CSc2nnc(CNc3ccc(C)cc3)n2C)cc1 | -5.9 | 50.2* | -9.1 | -0.4 | 0.7
CCN1CCc2c(sc(NC(=O)c3ccc(S(=O)(=O)N(CCOC)CCOC)cc3)c2C(N)=O)C1 | -3.6 | . | . | . | -0.3
C=CCOc1ccccc1CN1CCC(CO)(CCOc2ccccc2)CC1 | -20.5 | -9.5 | 63.8* | -0.6 | -1.0
